Results from PubChem BioAssay (NCATS).
Unmarked numbers belong to inactive results. Records with an inconclusive call do not appear. Calls of active or inactive are those of the source. Unless noted, the call rests on the fitted dose curve; in most records, active means well fitted curve in either direction with a large enough effect (not every such curve was filed as active); inconclusive means small, poorly fitted or top-dose-only effect, or another doubt; inactive means flat fitted curve, though single readings scatter.

How the values were obtained:
[1] = molecular target: Lysosomal acid glucosylceramidase (Homo sapiens) (UniProt P04062); assay: Glucocerebrosidase-p2 (AID 348; in the data active means potency below about 10 µM; further: potency means the concentration at half of the fitted maximal effect); settings: purified GBA, blue fluorogenic substrate, 40 min
Sequence of Lysosomal acid glucosylceramidase (Homo sapiens) (P04062 whole entry, looked up): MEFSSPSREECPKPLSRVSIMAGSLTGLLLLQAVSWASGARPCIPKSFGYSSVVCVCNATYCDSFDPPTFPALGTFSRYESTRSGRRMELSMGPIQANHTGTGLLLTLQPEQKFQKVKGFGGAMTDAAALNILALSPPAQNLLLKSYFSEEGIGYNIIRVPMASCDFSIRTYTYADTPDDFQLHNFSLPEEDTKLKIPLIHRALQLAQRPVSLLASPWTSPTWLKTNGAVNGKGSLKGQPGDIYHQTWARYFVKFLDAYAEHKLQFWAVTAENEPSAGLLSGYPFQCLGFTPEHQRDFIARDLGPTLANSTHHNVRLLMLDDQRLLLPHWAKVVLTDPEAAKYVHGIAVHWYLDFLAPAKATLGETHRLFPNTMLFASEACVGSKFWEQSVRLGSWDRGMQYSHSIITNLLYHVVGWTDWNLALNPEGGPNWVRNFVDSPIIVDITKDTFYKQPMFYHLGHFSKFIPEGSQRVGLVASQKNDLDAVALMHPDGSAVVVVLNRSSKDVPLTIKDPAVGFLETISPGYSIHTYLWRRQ
How it was run: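 Normal human glucocerebrosidase (0.2 nM) with blue fluorogenic substrate (80 uM final) in citrate/phosphate pH 5.9 with 10mM sodium taurocholate, 0.01% tween-20; 40 min RT, NaOH/glycine stop; fluorescence Ex 365/Em 440; AC50 from a titration from 0.6 nM upwards.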

[2] = AP1 Signaling Pathway (AID 357); settings: ME-180 AP-1-bla reporter, EGF-induced, beta-lactamase ratio, 5 h; at 7.69 µM (top of the series) unless noted;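 further: ME-180 reporter cells stimulated with EGF at its EC50 level; on the % scale 0 is the no-effect control and ±100 the full control effect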
How it was run: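 Cells are seeded overnight, exposed to compound titrations and an EC50 level of EGF for 5 hours at 37 °C, then loaded with CCF4 dye for 2.5 hours. Beta-lactamase activity under the AP-1 element is read as a blue/green ratio.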

[3] = NFAT Signaling Pathway (AID 444); settings: Jurkat NFAT-bla M1, carbachol, beta-lactamase ratio, 5 h; at 7.69 µM (top of the series) unless noted;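 further: carbachol stimulus at about its EC50 of 1 µM final; on the % scale 0 is the no-effect control and ±100 the full control effect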
How it was run: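 Jurkat cells carrying an NFAT-driven β-lactamase reporter and co-transfected muscarinic M1 receptor were treated with compound plus carbachol (1 uM final, an EC50 level) for 5 h at 37 °C. CCF4 loading followed for 1 h at RT; 460/530 nm ratio gave %activity.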

[4] = Stat Signaling Pathway (AID 446); settings: ME-180 (cervical carcinoma) SIE beta-lactamase reporter, IL-6 stimulated, 5 h; at 7.69 µM (top of the series) unless noted;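 further: ME-180 cervical cancer cells given 40 pM IL-6 alongside compound; SIE-controlled beta-lactamase reporter measured as 460/530 nm FRET emission ratio; on the % scale 0 is the no-effect control and ±100 the full control effect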
How it was run: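 Emission at 460 and 530 nm (excitation 405 nm) reports SIE-controlled beta-lactamase in ME-180 cells. Cells received compound with 40 pM IL-6 for 5 hrs at 37 C; data scaled between 300 pM IL-6 and 125 nM JAK-inhibitor controls.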

[5] = molecular target: Glucocorticoid receptor (Homo sapiens) (UniProt P04150); assay: GR-GFP Redistribution (AID 450;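 active means compounds whose dose series gives a full or clear partial fitted curve of increased nuclear translocation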; further: potency means the concentration at half of the fitted maximal effect); settings: U2OS GR-GFP nuclear translocation, laser cytometry, 2 h
Sequence of Glucocorticoid receptor (Homo sapiens) (P04150 whole entry, looked up, the tested form may be a part): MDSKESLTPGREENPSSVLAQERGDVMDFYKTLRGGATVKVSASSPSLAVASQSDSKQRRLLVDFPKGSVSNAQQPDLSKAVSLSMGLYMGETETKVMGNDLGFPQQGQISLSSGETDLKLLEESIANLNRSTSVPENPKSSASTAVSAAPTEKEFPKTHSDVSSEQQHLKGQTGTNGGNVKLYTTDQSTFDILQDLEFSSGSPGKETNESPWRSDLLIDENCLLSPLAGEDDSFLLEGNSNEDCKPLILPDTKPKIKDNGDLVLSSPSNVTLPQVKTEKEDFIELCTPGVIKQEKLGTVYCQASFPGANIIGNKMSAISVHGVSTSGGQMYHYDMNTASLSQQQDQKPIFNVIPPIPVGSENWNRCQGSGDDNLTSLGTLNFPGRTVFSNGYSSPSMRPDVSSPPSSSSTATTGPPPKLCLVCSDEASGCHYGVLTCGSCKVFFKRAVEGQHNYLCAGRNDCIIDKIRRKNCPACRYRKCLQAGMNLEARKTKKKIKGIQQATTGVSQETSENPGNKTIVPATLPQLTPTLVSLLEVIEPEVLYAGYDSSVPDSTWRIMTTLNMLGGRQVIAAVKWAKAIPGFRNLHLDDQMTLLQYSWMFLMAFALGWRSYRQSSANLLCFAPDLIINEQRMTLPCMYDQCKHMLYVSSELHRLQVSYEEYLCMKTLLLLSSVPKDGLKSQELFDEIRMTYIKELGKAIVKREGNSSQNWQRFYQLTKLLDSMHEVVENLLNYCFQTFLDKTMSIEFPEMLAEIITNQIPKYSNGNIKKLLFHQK

[6] = molecular target: Glucocorticoid receptor (Homo sapiens) (UniProt P04150); assay: GR-EFC Redistribution (AID 451; calls by dose curve; further: potency means the concentration at half of the fitted maximal effect); settings: CHO-K1 GR-EFC translocation, beta-gal luminescence, 2 h
How it was run: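 CHO-K1 cells stably expressing nuclear-localized β-gal enzyme acceptor and GR fused C-terminally to the enzyme donor fragment; ligand-driven nuclear translocation restores β-gal by complementation. Compounds titrated up to 46 uM final, 2 h at 37 °C; luminescence read.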

[7] = molecular target: Mitogen-activated protein kinase 10 (Mus musculus) (UniProt Q61831); assay: JNK3 AlphaScreen Assay (AID 530); settings: JNK3 lysate, c-Jun phosphorylation; series mostly up to 11.4 µM;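 further: kinase came from lysate of stimulated human HepG2 cells; signal reports phosphorylation of biotinylated GST-cJun 1-79 at Ser73 with 10 µM ATP; on the % scale 0 is the no-effect control and ±100 the full control effect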
How it was run: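 Biotinylated GST-cJun(1-79) served as substrate for JNK3 in HepG2 lysates stimulated with IL-1beta and TNF-alpha. ATP was 10 uM final, pH 7.6. Ser73 phosphorylation was quantified by AlphaScreen (680 nm excitation).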

[8] = molecular target: 3',5'-cyclic-AMP phosphodiesterase 4B (Homo sapiens) (UniProt Q07343); assay: qHTS Assay for Inhibitors of PDE-IV (AID 607; active means well fitted activation curve with a large enough effect in the main read-out, with a control signal flat, not every such curve was filed as active; further: % of control where 0% means no effect); settings: HEK293 ACTOne CNG channel cells, membrane potential fluorescence; series mostly up to 22.9 µM
Sequence of 3',5'-cyclic-AMP phosphodiesterase 4B (Homo sapiens) (Q07343 whole entry, looked up): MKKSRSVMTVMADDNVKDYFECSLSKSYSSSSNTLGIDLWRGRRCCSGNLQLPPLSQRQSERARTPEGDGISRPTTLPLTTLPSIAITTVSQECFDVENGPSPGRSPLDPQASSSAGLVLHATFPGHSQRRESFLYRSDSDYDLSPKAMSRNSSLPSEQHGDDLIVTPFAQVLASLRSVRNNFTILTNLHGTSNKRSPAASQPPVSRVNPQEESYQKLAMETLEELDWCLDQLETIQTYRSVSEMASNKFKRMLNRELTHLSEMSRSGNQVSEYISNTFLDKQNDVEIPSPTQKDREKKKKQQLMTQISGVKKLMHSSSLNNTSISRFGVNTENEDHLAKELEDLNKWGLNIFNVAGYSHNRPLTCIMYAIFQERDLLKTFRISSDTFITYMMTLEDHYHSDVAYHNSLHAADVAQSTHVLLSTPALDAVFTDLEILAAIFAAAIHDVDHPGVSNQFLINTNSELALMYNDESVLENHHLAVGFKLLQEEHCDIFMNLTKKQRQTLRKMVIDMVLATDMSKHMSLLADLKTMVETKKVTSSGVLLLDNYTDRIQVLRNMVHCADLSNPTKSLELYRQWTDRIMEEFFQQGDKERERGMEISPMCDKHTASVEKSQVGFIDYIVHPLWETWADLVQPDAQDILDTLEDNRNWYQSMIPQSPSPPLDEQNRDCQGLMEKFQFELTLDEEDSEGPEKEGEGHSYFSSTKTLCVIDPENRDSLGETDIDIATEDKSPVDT
How it was run: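 The readout is membrane depolarisation from a cAMP-sensing CNG channel, detected with a potential dye at ex 535/em 590. Cells were HEK293-derived (endogenous PDE-IV) at 1000 cells/well, titrated up to 22.9 uM final.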

| Compound | Potency [1] | activity change, negative = inhibition [2] [%] | activity change, negative = inhibition [3] [%] | activity, negative = inhibition [4] [%] | Potency [5] [µM] | Potency [6] [µM] | Potency [7] | Potency [8] |
| --- | --- | --- | --- | --- | --- | --- | --- | --- |
| COc1c2c(c3c(c1CCC(=O)O)OC(C)(C)C=C3)OC(C)(C)C=C2 | > 11.4 µM | -1.7 | 13.1 | -3.06 | > 46 | > 9.22 | inactive | inactive |
| Nc1ccccc1N=Nc1c(S(=O)(=O)O)cc2cc(S(=O)(=O)O)cc(O)c2c1O | > 11.4 µM | -8.99 | -1.89 | -10.2 | > 46 | > 9.22 | inactive | inactive |
| NC1(C(=O)OCc2ccccc2)CCCC1 | > 11.4 µM | 8.77 | -4.79 | 3.45 | > 46 | > 9.22 | inactive | inactive |
| C[N+](C)(C)CC(=O)N/N=C\c1ccncc1 | > 11.4 µM | -2.8 | 3.32 | 8.79 | > 46 | > 9.22 | inactive | inactive |
| N[C@@H](CNO)C(=O)O | > 11.4 µM | 7.51 | 0.975 | -9.2 | > 46 | > 9.22 | inactive | inactive |
| C[C@H](CCC(=O)NN)[C@@H]1CC[C@@H]2[C@H]3CC[C@H]4C[C@@H](O)CC[C@@]4(C)[C@@H]3CC[C@]21C | > 11.4 µM | 12.8 | 17 | -5.92 | > 46 | > 9.22 | inactive | inactive |
| O=C1c2cccc(O)c2C(=O)c2c(O[C@@H]3O[C@H](CO)[C@@H](O)[C@H](O)[C@@H]3O)cccc21 | 2.95 µM (active) | 29.9 | 5.22 | 8.12 | > 46 | > 9.22 | inactive | inactive |
| CN1[C@@H](c2ccccc2)CC(=NO)C[C@H]1c1ccccc1 | > 11.4 µM | 0.163 | -20.1 | 5.8 | > 46 | > 9.22 | inactive | inactive |
| O=C(c1nc2ccc([N+](=O)[O-])cc2[nH]c1=O)[C@@H](O)c1ccc2c(c1)OCO2 | > 11.4 µM | -1.57 | 2.9 | 12.9 | > 46 | > 9.22 | inactive | inactive |
| OC[C@@H](O)[C@@H](O)[C@@H](O)[C@@H](O)c1nc2ccc(Cl)cc2[nH]1 | > 11.4 µM | 4.42 | 10.1 | -0.802 | > 46 | > 9.22 | inactive | inactive |
| CC(=O)Nc1c(C)cc(OCC(=O)O)cc1C | > 11.4 µM | -0.915 | 19.3 | 12.5 | > 46 | > 9.22 | inactive | inactive |
| COc1cc2c(cc1O)[C@@H](c1cc(O)c(O)c(OC)c1)[C@@](O)(C(=O)O)[C@@H](CO)[C@@H]2O | > 11.4 µM | 0.0448 | -5.96 | 4.61 | > 46 | > 9.22 | inactive | inactive |
| NS(=O)(=O)c1ccc(NC(=O)Nc2cccc3ccccc23)cc1 | > 11.4 µM | -4.66 | 12.6 | -9.73 | > 46 | > 9.22 | inactive | inactive |
| c1ccc(B2OC[C@@H]3OB(c4ccccc4)O[C@H]([C@@H]4COB(c5ccccc5)O4)[C@@H]3O2)cc1 | > 11.4 µM | -8.96 | 19.9 | -6.35 | > 46 | > 9.22 | inactive | inactive |
| O=CNc1ncn[nH]1 | > 11.4 µM | -1.52 | -0.432 | 8.03 | > 46 | > 9.22 | inactive | inactive |
| CN(C)CCSS(=O)(=O)O | > 11.4 µM | 6.2 | 5.08 | -1.46 | > 46 | > 9.22 | inactive | inactive |
| O=C(O)/C(Cc1cn[nH]n1)=N\O | > 11.4 µM | 16.4 | 0.206 | 1.63 | > 46 | > 9.22 | inactive | inactive |
| Nc1nc(-c2ccccc2)c(CC(=O)O)s1 | > 11.4 µM | 0.597 | 18.8 | 0.225 | > 46 | > 9.22 | inactive | inactive |
| O=C(O)C[C@@H](C(=O)O)c1ccccc1[N+](=O)[O-] | > 11.4 µM | 10.5 | 13 | 6.64 | > 46 | > 9.22 | inactive | inactive |
| NNC(=O)c1ccc(OCc2nc3ccccc3[nH]2)cc1 | > 11.4 µM | -12.3 | 13.6 | -6.78 | > 46 | > 9.22 | inactive | inactive |
| CCOC(=O)c1c(O)[nH]c(=O)c(CC)c1C | > 11.4 µM | -5.14 | -3.29 | 13.4 | > 46 | > 9.22 | inactive | inactive |
| COc1ccc2c(C)cc(C)nc2n1 | > 11.4 µM | 0.0891 | 9.21 | 8.73 | > 46 | > 9.22 | inactive | inactive |
| Cn1c(=O)c2c(ncn2CCSS(=O)(=O)O)n(C)c1=O | > 11.4 µM | -0.109 | 18.1 | -2.16 | > 46 | > 9.22 | inactive | inactive |
| CNC/C(Cl)=N/S(=O)(=O)c1ccc(C)cc1 | > 11.4 µM | -4.53 | 8.45 | 2.28 | > 46 | > 9.22 | inactive | inactive |
| N#C[C@H](C(=O)O)C(c1c(Cl)cccc1Cl)[C@H](C#N)C(=O)O | > 11.4 µM | 1.46 | 5.02 | 5.11 | > 46 | > 9.22 | inactive | inactive |
| O=C(O)c1cccc(C[C@H](Br)C(=O)O)c1 | > 11.4 µM | 3.81 | 14.3 | 9.47 | > 46 | > 9.22 | inactive | inactive |
